The text below walks through data of PubChem BioAssay (NCATS).

Holding throughout (assay): qHTS profiling for inhibitors of Plasmodium falciparum proliferation (AID 504749); further: nearly all actives have a fitted effect of over 60% in size
Settings in all cases: P. falciparum in erythrocytes, SYBR Green DNA, 72 h; series mostly up to 28.7 µM
(Quantitative high-throughput screening tests each substance at several concentrations.)

One experiment deals with PC15. The essentials: (§1)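 Each compound contacts P. falciparum-infected red blood cells for 72 h at 37 C; lysis buffer (Tris, EDTA, saponin, Triton X, SYBR Green I) is added and fluorescence measured next morning; values normalized to controls.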
For another experiment, the system named is PC26. The essentials:
as §1

Another experiment deals with PC49. The procedure, abridged: as §1
For another experiment, the system named is SC27B. The procedure, abridged:
as §1

The next experiment relates to TAB109. The essentials:
as §1

The next experiment has as its system TAB113. The essentials: as §1
The subject of another experiment is TAB165. The procedure, abridged:
as §1

A further experiment deals with W2. The procedure, abridged:
as §1

Molecules are shown by their SMILES. Results filed as inconclusive are left out. Activity calls are given as the source filed them. The call rests on the fitted dose curve; in most records, active means well fitted inhibition curve with a large enough effect; inconclusive means small, poorly fitted or top-dose-only effect; inactive means flat fitted curve, though single readings scatter.
Potency means the concentration at half of the fitted maximal effect.

As for `Oc1ccc(Cl)c2c1CCC2`, the Potency result with PC15, with PC26, with PC49, in the experiment on SC27B, in the experiment on TAB109 and in the experiment with TAB113 was “inactive” in each case. Besides, the Potency result in the experiment with TAB165 and in the experiment on W2 was “inactive” in each case.
In the case of `OC[C@H]1O[C@@H]2O[C@H]3[C@H](O)[C@@H](O)[C@@H](O[C@H]4[C@H](O)[C@@H](O)[C@@H](O[C@H]5[C@H](O)[C@@H](O)[C@@H](O[C@H]6[C@H](O)[C@@H](O)[C@@H](O[C@H]7[C@H](O)[C@@H](O)[C@@H](O[C@H]1[C@H](O)[C@H]2O)O[C@@H]7CO)O[C@@H]6CO)O[C@@H]5CO)O[C@@H]4CO)O[C@@H]3CO`, the Potency result in the experiment with PC15, in the experiment on PC26, with PC49, with SC27B, with TAB109 and in the experiment on TAB113 was “inactive” each time. Moreover, the Potency result with TAB165 and with W2 was “inactive” throughout.
Turning to `CC(=O)N=c1sc(S(N)(=O)=O)nn1C`, the Potency entry in the experiment on PC15, with PC26, in the experiment with PC49, in the experiment on SC27B, in the experiment with TAB109 and in the experiment on TAB113 was “inactive” throughout. Also, the Potency result in the experiment with TAB165 and with W2 was “inactive” throughout.
With `CC12CCC(C[N+](C)(CCC[N+](C)(C)C)C1)C2(C)C` (centres undefined), the Potency entry in the experiment with PC15, in the experiment with PC26, in the experiment on PC49, with SC27B, in the experiment with TAB109 and with TAB113 was “inactive” throughout. Also, the Potency entry with TAB165 and with W2 was “inactive” each time.
With `O=C(O)Cc1nn(Cc2ccc(Br)cc2F)c(=O)c2ccccc12`, the Potency result in the experiment with PC15, with PC26, in the experiment on PC49, in the experiment on SC27B, in the experiment on TAB109 and with TAB113 was “inactive” in each case. For the same compound, the Potency entry in the experiment on TAB165 and with W2 was “inactive” each time.
On to `CCC(=O)c1ccc2c(c1)N(CCCN1CCN(CCO)CC1)c1ccccc1S2`, for which the Potency is 7.08 µM (active) with PC15; 7.57 µM (active) in the experiment on PC26; 10 µM (active) in the experiment with PC49; 10 µM (active) with TAB165; 5.36 µM (active) in the experiment with W2.
Take `CCOC(=O)[C@@H](N)CS`: the Potency result in the experiment on PC15, with PC26, with SC27B, with TAB109, in the experiment with TAB113 and in the experiment with TAB165 was “inactive” in each case. Further, the Potency result in the experiment on W2 was “inactive”.
In the case of `CNC(=O)c1c(I)c(C(=O)NCC(=O)Nc2c(I)c(C(=O)O)c(I)c(C(=O)NCCO)c2I)c(I)c(N(C)C(C)=O)c1I`, the Potency entry with PC15, in the experiment with PC26, in the experiment on PC49, with SC27B, in the experiment with TAB113 and with TAB165 was “inactive” in each case. For the same compound, in the experiment with W2, the Potency result was “inactive”.
As to `COc1ccc2c(c1)OC(C)(C)C(c1ccccc1)C2c1ccc(OCCN2CCCC2)cc1` (centres undefined), the Potency was 11.2 µM (active) with PC15; 4.78 µM (active) with PC26; 8.91 µM (active) in the experiment with SC27B; 3.16 µM (active) in the experiment with TAB109; 8.91 µM (active) with TAB113; 3.16 µM (active) in the experiment with TAB165. In the experiment with W2, the Potency was 1.69 µM (active).
Consider `CSCCC(N)C(=O)O` (centres undefined), for which the Potency result with PC15, in the experiment with PC49, in the experiment on SC27B, in the experiment on TAB109, with TAB113 and in the experiment with TAB165 was “inactive” throughout. In addition, in the experiment on W2, the Potency result was “inactive”.
With `CNC(=O)[C@H](Cc1c[nH]c2ccccc12)NC(=O)[C@@H](CC(=O)NO)CC(C)C`, the Potency entry in the experiment on PC15, with PC26, in the experiment on PC49, in the experiment on SC27B and with TAB113 was “inactive” each time. Besides, the Potency in the experiment with W2 was 15.1 µM (active).
On to `CC(=O)Nc1c(I)c(C(=O)O)c(I)c(N(C)C(C)=O)c1I`, for which the Potency entry with PC15, with PC26, in the experiment with PC49, with TAB109, in the experiment on TAB113 and with TAB165 was “inactive” throughout. Moreover, the Potency entry with W2 is “inactive”.
In the case of `CCOC(=O)c1cc(-c2ccccc2)nc2ccc(C)cc12`, the Potency entry with PC15, in the experiment on PC26, in the experiment on PC49, in the experiment with SC27B, with TAB165 and in the experiment with W2 was “inactive” in each case.
Take `CC(C)(C)CC(C)(C)c1ccc(OCCO)cc1`: the Potency entry with PC15, in the experiment with PC26, in the experiment with PC49, with SC27B, with TAB109 and in the experiment with TAB113 was “inactive” throughout. Also, the Potency result with W2 was “inactive”.
On to `CO/N=C(\C(=O)N[C@@H]1C(=O)N2C(C(=O)[O-])=C(C[n+]3cccc4c3CCC4)CS[C@H]12)c1csc(N)n1`, for which the Potency result with PC15, in the experiment on PC26, in the experiment on PC49, with SC27B, in the experiment on TAB109 and in the experiment with TAB165 was “inactive” throughout. In the experiment with W2, the Potency result was “inactive”.
For the compound `O=C(O)/C=C/C(=O)Nc1ccc(S(=O)(=O)Nc2nccs2)cc1`, the Potency entry with PC15, with PC26, in the experiment on PC49, in the experiment with SC27B, in the experiment with TAB109 and with TAB113 was “inactive” throughout. Also, the Potency result with TAB165 and with W2 was “inactive” each time.
For `CN1c2c(nc(N)[nH]c2=O)NCC1CNc1ccc(C(=O)NC(CCC(=O)O)C(=O)O)cc1` (centres undefined), the Potency result with PC15, with PC26, with PC49, in the experiment with SC27B, in the experiment with TAB109 and in the experiment with TAB165 was “inactive” each time. Further, the Potency result in the experiment with W2 was “inactive”.
Take `CC(C)Cc1ccc([C@@H](C)C(=O)NS(C)(=O)=O)cc1`: the Potency entry with PC15, in the experiment on PC26, in the experiment on PC49, in the experiment on SC27B, with TAB113 and in the experiment with TAB165 was “inactive” each time. Further, the Potency entry in the experiment with W2 is “inactive”.
For `Cn1cc(NC(=O)c2cc(NC(=O)c3cc(NC=O)cn3C)cn2C)cc1C(=O)NCCC(=N)N`, the Potency is 7.08 µM (active) in the experiment on PC15; 13.5 µM (active) with PC26; 11.2 µM (active) with SC27B; 5.01 µM (active) in the experiment with TAB109; 5.01 µM (active) in the experiment with TAB113; 5.01 µM (active) with TAB165. In the experiment on W2, the Potency was 4.78 µM (active).
In the case of `CC(C)=CCC/C(C)=C/CC/C(C)=C/CC/C=C(\C)CC/C=C(\C)CCC=C(C)C`, the Potency entry in the experiment on PC15, in the experiment with PC26, with SC27B, in the experiment on TAB109, with TAB113 and in the experiment on TAB165 was “inactive” throughout.
As to `CC1C(=O)CC2C3(C)CCC2(C(C)C(=O)O)C(=O)C13` (centres undefined), the Potency result with PC15, with PC26, with PC49, in the experiment on SC27B, with TAB109 and in the experiment with TAB113 was “inactive” in each case. The Potency entry with TAB165 and in the experiment on W2 was “inactive” throughout.
Turning to `O=C(Nc1ccc(O)cc1)c1ccccc1O`, the Potency entry with PC15, in the experiment with PC26, with PC49, with SC27B, in the experiment with TAB109 and in the experiment with W2 was “inactive” each time.
`Cc1cccc(Nc2ncccc2C(=O)O)c1C`: the Potency result in the experiment on PC15, in the experiment with PC26, in the experiment with PC49, in the experiment on SC27B, in the experiment with TAB165 and in the experiment with W2 was “inactive” each time.
Regarding `CCCCC/C=C\C/C=C\C/C=C\CCCCC(=O)O`, the Potency result in the experiment with PC15, in the experiment with PC26, with PC49, in the experiment on SC27B, in the experiment on TAB109 and in the experiment with TAB165 was “inactive” throughout. Besides, the Potency entry in the experiment on W2 is “inactive”.
As to `O=C1CCC(c2ccccc2)(C2CCN(Cc3ccccc3)CC2)C(=O)N1` (centres undefined), the Potency result in the experiment on PC15, in the experiment on PC26, with PC49, with SC27B, in the experiment with TAB113 and in the experiment on TAB165 was “inactive” each time. In addition, the Potency in the experiment on W2 is 6.75 µM (active).
Consider `CC(=O)c1ccc2c(c1)N(CCCN1CCN(CCO)CC1)c1ccccc1S2`, for which the Potency with PC15 was 11.2 µM (active); in the experiment on PC26 it was 7.57 µM (active); in the experiment on PC49, 11.2 µM (active); with TAB109, 7.08 µM (active); in the experiment on TAB165, 11.2 µM (active); in the experiment with W2 it was 5.36 µM (active).
As for `CC1=CC(=C(c2ccc(N)cc2)c2ccc(N)cc2)C=CC1=N`, the Potency in the experiment with PC15 is 11.2 µM (active); with PC26, 5.36 µM (active); in the experiment with SC27B, 3.16 µM (active); in the experiment with TAB109, 2.24 µM (active); in the experiment with TAB113 it was 1.41 µM (active); with TAB165, 2 µM (active). For the same compound, the Potency with W2 is 0.536 µM (active).
On to `N=C(N)c1ccc(/C=C/c2ccc(C(=N)N)cc2O)cc1`, for which the Potency is 12.6 µM (active) with PC15; 8.49 µM (active) in the experiment with PC26; 10 µM (active) with SC27B; 17.8 µM (active) with TAB109; 3.98 µM (active) in the experiment on TAB113; 4.47 µM (active) in the experiment on TAB165.
Regarding `O=c1n(CC2CO2)c(=O)n(CC2CO2)c(=O)n1CC1CO1` (centres undefined), the Potency entry in the experiment on PC15, with PC26, in the experiment with PC49, with SC27B and in the experiment with TAB113 was “inactive” throughout.
